This note sets out measurements from PubChem BioAssay (Tox21).

The source made the active and inactive calls. The call rests on the fitted dose curve; in most records, active means well fitted curve in the direction sought with a large enough effect in the repeat runs; inconclusive means weak or mixed curves; inactive means flat fitted curve, though single readings scatter. Positions of bridges follow the written chain, without caps; N, C: chain ends. Non-standard residues stand in square brackets, D forms with d. Residues, ends and D or L forms follow the SMILES beside them. *: point of attachment. X1 = CC[C@@H](C)[C@@H](N)C1=N[C@H](C(=O)*)CS1; d(aIle) = CC[C@H](C)[C@@H](N)C(=O)O; dOrn = NCCC[C@@H](N)C(=O)O
On the % scale 0 is the no-effect control and ±100 the full control effect.

A short description of the assay: qHTS assay to test for compound auto fluorescence at 535 nm (green) in HEK293 cell free culture (AID 720682). The settings on record: cell-free medium, green autofluorescence 485/535 nm, active compounds read high; series mostly up to 46 µM; activity change: at the top concentration. The text has this: U.S. Tox21 Program National Center for Advancing Translational Sciences [NCATS] NIH Chemical Genomics Center [NCGC] U.S. Environmental Protection Agency [EPA] National Institutes of Environmental Health Sciences [NIEHS] National Toxicology Program [NTP] U.S. Food and Drug Administration [FDA] Tox21 Assay Overview: Compound auto fluorescence often interferes with screening of the compound library against various biological targets and signaling pathways. Some of these compounds may have fluorophoric properties. Such properties may interfere with the assay outputs resulting in false positives and/or negatives. To decrease such complications and ensure the compound activities are relevant in terms of biological response, the Tox21 10K compound library was screened for auto fluorescence. From the fluorophores used as reporter signals in our screening assays, the auto fluorescence equivalencies of compounds against three fluorophores have been evaluated: Triamterene, Fluorescein and Rose Bengal sodium for blue, green and red fluorescence, respectively. The fluorescence intensities were measured using Excitation/Emission wavelengths at 405/460nm, 485/535nm and 540/590nm for blue, green and red labels, respectively. This assay includes the green fluorescence data.
Tox21 Assay Protocol Summary: 5 uL of culture medium (DMEM containing 10% FBS) per well was dispensed into black wall/clear bottom 1536-well plates using a Multidrop Combi Dispenser (ThermoFisher Scientific, Waltham, MA). After 23 nL compound or DMSO vehicle was transferred into assay plate by a pintool work station (Kalypsys, San Diego, CA), fluorescence intensities in the assay plates were measured by an Envision (PerkinElmer, Shelton, CT) plate reader using three labels for measuring blue, green and red fluorescence at […] 460, 535 and 590nm respectively.
As for `O=C1CCCCCCCCCCCCCC1`, the “activity change” value was -0.0074% [at 91.3 µM] (inactive). Regarding `CC[C@@H](C)[C@H](N)C(=O)O`, the “activity change” value is -0.0312% (inactive). Consider `CN(C/C=C/c1ccccc1)Cc1cccc2ccccc12`, for which the “activity change” value was 0.0092% (inactive). Regarding `CC[C@H]1OC(=O)C[C@@H](O)[C@H](C)[C@@H](O[C@@H]2O[C@H](C)[C@@H](O)[C@H](N(C)C)[C@H]2O)[C@@H](CCN2C[C@H](C)C[C@H](C)C2)C[C@@H](C)C(=O)/C=C/C(C)=C/[C@@H]1CO[C@@H]1O[C@H](C)[C@@H](O)[C@@H](OC)[C@H]1OC`, the “activity change” value was -0.0103% (inactive). As to `Cc1cc(-c2ccc(N=Nc3ccc4c(S(=O)(=O)O)cc(S(=O)(=O)O)c(N)c4c3O)c(C)c2)ccc1N=Nc1ccc2c(S(=O)(=O)O)cc(S(=O)(=O)O)c(N)c2c1O`, the call was inactive. Regarding `C[Se]CC[C@H](N)C(=O)O`, the “activity change” value was -0.0355% (inactive).

Turning to `CC12CCC(C1)C(C)(C)C2=O` (stereo not given), the “activity change” value was 0.115% (inactive). With `CNCCC=C1c2ccccc2CCc2ccccc21`, the “activity change” value was 0.0211% (inactive). On to `Nc1ccc(N)c([N+](=O)[O-])c1`, for which the “activity change” value was -0.457% [at 91.3 µM] (inactive). For the molecule `C[C@H](Cc1ccc(O)c(O)c1)[C@@H](C)Cc1ccc(O)c(O)c1`, the “activity change” value is 0.0217% (inactive). As to `CC(=O)N(C)C`, the result was inactive. For `CN[C@H](CC(C)C)C(=O)N[C@H]1C(=O)N[C@@H](CC(N)=O)C(=O)N[C@H]2C(=O)N[C@H]3C(=O)N[C@H](C(=O)N[C@@H](C(=O)O)c4cc(O)cc(O)c4-c4cc3ccc4O)[C@H](O)c3ccc(c(Cl)c3)Oc3cc2cc(c3O[C@@H]2O[C@H](CO)[C@@H](O)[C@H](O)[C@H]2O[C@H]2C[C@](C)(N)C(O)[C@H](C)O2)Oc2ccc(cc2Cl)[C@H]1O` (stereo not given in full), the result was inactive. Consider `CC12CCC(C[N+](C)(CCC[N+](C)(C)C)C1)C2(C)C` (stereo not given), for which the “activity change” value was 0.0689% (inactive). As to `COc1cc(/C=C/C(=O)CC(=O)/C=C/c2ccc(O)c(OC)c2)ccc1O`, the call was inactive. Take `N=C(N)c1ccc(/C=C/c2ccc(C(=N)N)cc2O)cc1`: the “activity change” value is 0.0068% (inactive).

On to `CO/N=C(\C(=O)N[C@@H]1C(=O)N2C(C(=O)[O-])=C(C[n+]3ccc(N)n3CCO)CS[C@H]12)c1csc(N)n1`, for which the “activity change” value is 0.0394% (inactive). For `CC1(C)CCC(NC(=O)[C@@H](N)CCC(=O)O)CC1`, the “activity change” value was -0.0067% (inactive). In the case of `COc1cc2c(c(OC)c1OC)-c1c(cc3c(c1OC)OCO3)C[C@@H](C)[C@](C)(O)C2`, the outcome was inactive. On the same count and under the same terms, in the case of `CC(C)=CCC/C(C)=C/CC/C(C)=C/CC/C=C(\C)CC/C=C(\C)CCC=C(C)C` it was “inactive”; in that of `CC[C@@H](C)[C@@H](N)C1=N[C@H](C(=O)N[C@@H](CC(C)C)C(=O)N[C@@H](CCC(=O)O)C(=O)N[C@@H](C(=O)N[C@@H]2CCCCNC(=O)[C@@H](CC(N)=O)NC(=O)[C@@H](CC(=O)O)NC(=O)[C@@H](Cc3cnc[nH]3)NC(=O)[C@@H](Cc3ccccc3)NC(=O)[C@@H]([C@H](C)CC)NC(=O)[C@@H](CCCN)NC2=O)[C@@H](C)CC)CS1` (X1-LE[d(aIle)][dK][dOrn][dI][dF][dH][dD][dN]; lactam 4-C), “inactive”. As for `CC1=C(/C=C/C(C)=C/C=C/C(C)=C\C(=O)O)C(C)(C)CCC1`, the “activity change” value is 0.253% [at 91.3 µM] (inactive).

`CCOc1cc(CC(=O)N[C@@H](CC(C)C)c2ccccc2N2CCCCC2)ccc1C(=O)O`: the “activity change” value is 0.109% [at 18.6 µM] (inactive). Take `CNC(=O)OCc1cccc(COC(=O)NC)n1`: the “activity change” value is -0.019% (inactive). Take `CCC(NC(C)C)C(O)c1ccc(O)c(O)c1` (stereo not given): the “activity change” value is 0.158% (inactive). On to `COc1ccc([C@@H]2CC(=O)c3c(O)cc(O[C@@H]4O[C@H](CO[C@@H]5O[C@@H](C)[C@H](O)[C@@H](O)[C@H]5O)[C@@H](O)[C@H](O)[C@H]4O)cc3O2)cc1O`, for which the “activity change” value is 0.0256% [at 18.6 µM] (inactive).

Turning to `CCCCCCCCCCCCCCCCCCOCC(COP(=O)([O-])OCC[N+](C)(C)C)OC` (stereo not given), the “activity change” value was 0.0805% (inactive).

Take `CCc1cn([C@H]2C[C@H](O)[C@@H](CO)O2)c(=O)[nH]c1=O`: the “activity change” value was 0.0034% (inactive).

`CSCCC(N)C(=O)O` (stereo not given): the “activity change” value was -0.0311% (inactive).

With `COC(=O)C(CN)c1c[nH]c2ccc(OC)cc12` (stereo not given), the “activity change” value is 0.0011% (inactive). Consider `CN1CCN(CCCN2c3ccccc3Sc3ccc(C(F)(F)F)cc32)CC1`, for which the “activity change” value was -0.0682% (inactive). As to `CC(C)c1ccc2sc3ccccc3c(=O)c2c1`, the “activity change” value is 0.0077% [at 91.3 µM] (inactive). Still for that read-out and setting: in the case of `CNCC(=O)N[C@@H](CCCN=C(N)N)C(=O)N[C@H](C(=O)N[C@@H](Cc1ccc(O)cc1)C(=O)N[C@H](C(=O)N[C@@H](Cc1cnc[nH]1)C(=O)N1CCC[C@H]1C(=O)N[C@@H](C)C(=O)O)C(C)C)C(C)C` it was 0.0452% (inactive). Turning to `CCCCCCCC[N+](C)(C)CCCCCCCC`, the call was inactive. `CC(C)CCC[C@@H](C)[C@H]1CC[C@H]2[C@@H]3CC=C4C[C@@H](O)CC[C@]4(C)[C@H]3CC[C@]12C`: the “activity change” value is 0.137% (inactive). On to `CC(C)(C)C(=O)OCC(=O)[C@H]1CC[C@H]2[C@@H]3CCC4=CC(=O)CC[C@]4(C)[C@H]3CC[C@]12C`, for which the “activity change” value was -0.0051% (inactive). In the case of `S=C1NC=NC2N=CNC12` (stereo not given), the “activity change” value was -0.0096% [at 91.3 µM] (inactive). Turning to `CC(C)Cc1ccc([C@H](C)C(=O)O)cc1`, the “activity change” value was -0.0601% (inactive). Turning to `CC(C)c1ncc([N+](=O)[O-])n1C`, the “activity change” value was -0.213% (inactive).

In the case of `CCOC(=O)Cc1ccc(-c2ccccc2)cc1`, the “activity change” value was -0.068% (inactive). `COc1cccc2c1[C@@H]1CN(CCCCn3c(=O)[nH]c4c(sc5ncc(-c6ccccc6)nc54)c3=O)C[C@@H]1CO2`: the “activity change” value was 0.0117% (inactive).
